Paper PMC4336329 (PLoS ONE, 2015)
Out of some 310,000 compounds screened, about 14,000 (4.5%) showed an effect of 50% or more. The effect is printed as a negative number. The list comes from a sample in which strong results are over-represented; it also holds similar structures and randomly drawn compounds.

Molecular target: human ether-à-go-go-related gene (hERG) potassium channel (human, UniProt Q12809)
Test: primary screen, population patch clamp on CHO cells stably expressing hERG; higher = less effect of the substance
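Also: peak tail current of the secondary pulse compared with the same well before compound.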

Chain of human ether-à-go-go-related gene (hERG) potassium channel (Q12809 whole entry, looked up): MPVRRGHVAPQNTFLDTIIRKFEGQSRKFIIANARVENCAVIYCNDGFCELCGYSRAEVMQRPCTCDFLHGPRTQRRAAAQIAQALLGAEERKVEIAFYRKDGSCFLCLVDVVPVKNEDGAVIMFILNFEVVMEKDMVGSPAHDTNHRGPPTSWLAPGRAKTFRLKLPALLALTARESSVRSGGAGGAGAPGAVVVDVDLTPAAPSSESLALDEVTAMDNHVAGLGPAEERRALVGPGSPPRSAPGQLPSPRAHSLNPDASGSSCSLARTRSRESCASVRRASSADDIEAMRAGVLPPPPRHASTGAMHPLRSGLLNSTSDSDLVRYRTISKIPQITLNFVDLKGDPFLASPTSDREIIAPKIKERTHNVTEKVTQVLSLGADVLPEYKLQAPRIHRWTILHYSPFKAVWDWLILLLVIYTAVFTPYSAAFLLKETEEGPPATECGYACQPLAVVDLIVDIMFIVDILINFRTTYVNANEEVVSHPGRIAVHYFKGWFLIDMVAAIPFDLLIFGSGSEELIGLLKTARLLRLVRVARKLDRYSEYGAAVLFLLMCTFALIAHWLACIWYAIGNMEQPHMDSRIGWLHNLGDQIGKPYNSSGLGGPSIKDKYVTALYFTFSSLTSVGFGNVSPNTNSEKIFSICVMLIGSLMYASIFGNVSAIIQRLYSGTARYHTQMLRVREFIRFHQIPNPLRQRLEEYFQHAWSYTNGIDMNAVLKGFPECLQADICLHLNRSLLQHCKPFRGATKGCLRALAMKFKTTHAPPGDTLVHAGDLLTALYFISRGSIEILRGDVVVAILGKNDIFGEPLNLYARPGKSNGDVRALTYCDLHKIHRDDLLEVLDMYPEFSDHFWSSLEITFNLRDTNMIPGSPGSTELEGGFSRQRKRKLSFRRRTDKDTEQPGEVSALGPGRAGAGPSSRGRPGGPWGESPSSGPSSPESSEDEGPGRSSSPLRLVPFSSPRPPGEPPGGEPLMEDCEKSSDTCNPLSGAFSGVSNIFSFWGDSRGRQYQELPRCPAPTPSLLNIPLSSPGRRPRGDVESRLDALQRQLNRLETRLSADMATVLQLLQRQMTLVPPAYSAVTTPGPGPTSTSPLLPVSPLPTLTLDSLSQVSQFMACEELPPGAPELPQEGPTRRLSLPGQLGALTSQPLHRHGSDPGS

Structure (SMILES) | hERG current change (%, negative = inhibition) at 10uM [%]
CC(C)CN(C(=O)COC(=O)/C=C/c1ccccc1)C1CCS(=O)(=O)C1 (stereo not drawn) | -10.7
Cc1cc[n+](CC(=O)c2cccc([N+](=O)[O-])c2)c2ccccc12.[Br-] | -58.8
Cc1ccc(CN2C(=O)c3ccccc3Sc3ccc(C(=O)NCCCN4CCOCC4)cc32)cc1 | -2.12
O=C(c1cc(-c2ccccc2)on1)N1CCCC1 | 9.39
Cc1ccc2c(c1)c1nnc(SCC(=O)Nc3ccc(N(C)C)cc3)nc1n2CC(=O)O | 6
CC(C)CN1CCN(Cc2ccccc2C(F)(F)F)CC1CCO (stereo not drawn) | 4.5
O=C(COC(=O)c1cnccn1)NCc1ccc(Cl)cc1 | -3.54
CCOC(=O)c1csc(NNC=O)n1 | 6.73
COc1ccc(OC)c(N(CC(=O)N2CCCCC2)S(=O)(=O)c2ccc(OC)c(OC)c2)c1 | 10.6
CN(C)C1(CNC(=O)C2CCN(S(=O)(=O)c3cccc(C(F)(F)F)c3)CC2)CCCCC1 | -34.6
Cc1nnc(SCC(=O)Nc2cc(C(C)(C)C)nn2-c2ccccc2)s1 | -12.9
O=C(CSc1ncn[nH]1)Nc1ccc(S(=O)(=O)N2CCCC2)cc1 | 14.5
CCOC(=O)C1(CC2CCCCO2)CCN(Cc2cc(F)ccc2-n2cccn2)CC1 (stereo not drawn) | -57.1
Cc1nc(SCC(=O)N2CCN(C(=O)c3ccco3)CC2)c2c(C)c(C)sc2n1 | -66.8
Cc1cc(C)n(-c2cc(C(C)(C)C)nc3c(-c4ccccc4)cnn23)n1 | 14.6
Cc1cc(C)nc(SCc2ccc([N+](=O)[O-])cc2)n1 | -17
Cc1ccc(NC(=O)OCc2cncs2)cc1 | 2.29
CN1CCC(OC(=O)c2ccccc2Cl)CC1.Cl | 0.522
Cc1cc(C)c(OCCCCN(C)C)c(Br)c1.O=C(O)C(=O)O | -41.5

Structure (SMILES) | hERG current change (%, negative = inhibition) at 10uM [%]
O=[N+]([O-])C(=C1Nc2ccccc2N1)/C(Cl)=C(/Cl)Br | 19.8
C[n+]1c2n(c3ccccc31)N=C(c1ccc(Cl)cc1)CS2.[Br-] | -69
Cc1ccc(NC(=O)NCCN2CCCCC2)cc1Cl | -51.7
Cc1ccc(-c2c[n+](CC(=O)Nc3c(C)cccc3C)c3n2CCC3)cc1.[Cl-] | 14.1
CC1(C)OC2CC3C4CC(F)C5=CC(=O)C=CC5(C)C4(F)C(O)CC3(C)C2(C(=O)CO)O1 (stereo not drawn) | -7.01
CCOC(=O)N1CCN(S(=O)(=O)c2ccc3c4c(cccc24)C(=O)N3)CC1 | -14.5
COC1CCN(Cc2c(C(=O)N3CCN(C4CCCCC4)CC3)nc3ccccn23)CC1 | 5.42
CCOc1ccc(Nc2ccnc3cc(Cl)ccc23)cc1 | -7.97
O=[N+]([O-])c1ccc(N2CCN(Cc3ccc(Br)o3)CC2)cc1 | -65.1
Cc1ccc(NS(=O)(=O)c2c(C)[nH]c(=O)[nH]c2=O)c(C)c1 | 24.3
Cc1ccccc1NC(=S)NCC(c1cccnc1)N1CCOCC1 (stereo not drawn) | -4.07
COc1ccc(NC(=S)Nc2ccccn2)cc1 | 13.5
N#Cc1ccc(COC(=O)c2ccc3c(c2)OCO3)cc1 | -27.4
C=CCNC(=O)C1CCN(S(C)(=O)=O)CC1 | -0.873
CCCCC(=O)Nc1ccc(C(=O)N2CCCC(C(=O)OCC)C2)cc1 (stereo not drawn) | 7.66
Clc1ccc(-c2nnc(-c3ccc(Br)cc3)c(N3CCSCC3)n2)cc1 | -11.9
O=C(CSc1nc2c(sc3ccccc32)c(=O)n1CCCN1CCOCC1)NC1CCCC1 | -64.7
COc1cccc2c1OCC(CN1CCN(CCC(C)C)C(CCO)C1)=C2 (stereo not drawn) | -3.37
Oc1ccc(/C=N/Nc2nc(N3CCCC3)nc(N3CCCC3)n2)cc1O | 2.71

Structure (SMILES) | hERG current change (%, negative = inhibition) at 10uM [%]
COc1cc(NC(=S)N2CCN(S(=O)(=O)c3ccc(C)cc3)CC2)cc(OC)c1 | -4.7
COc1ccc(N2CCCC2)c(NC(=O)COc2ccccc2Cl)c1 | 14.8
CCOc1ccc(S(=O)(=O)Nc2cccc(C(=O)N3CCN(C(C)=O)CC3)c2)cc1 | -14.9
COc1ccc(C2C(C(=O)OCC3CCCO3)=C(C)NC3=C2C(=O)CC(c2ccco2)C3)cc1O (stereo not drawn) | 5.72
CCCc1cc(=O)oc2cc(C)cc(OCC(=O)NCc3ccncc3)c12 | -69.5
O=C1N=C(N2CCCC2)S/C1=C\c1cn[nH]c1-c1ccccc1 | -4.48
O=C(O)CCCN1C(=O)/C(=C\C(Cl)=C\c2ccccc2)SC1=S | 13.6
C=CCC(=O)OCCCCCCOc1ccc(C(=O)O)cc1 | -3.87
OCCC1CN(Cc2ccccn2)CCN1C1CCCC1 (stereo not drawn) | 9.91
CC(NC(=O)C1CCN(S(=O)(=O)N2CCC3(CC2)OCCO3)CC1)c1ccccc1 (stereo not drawn) | 20.9
Cl.c1ccc(COc2ccccc2CNCc2cccnc2)cc1 | -8.89
COC(=O)C[C@H]1c2cc(F)cc(F)c2S(=O)(=O)N1C1CCN(Cc2ccccc2)CC1 | -32
COc1ccc(CNc2nc3nc(C)c(Cl)c(C)n3n2)cc1 | 2.05
COc1ccccc1CNC(=O)C1CCN(c2nc3ccccc3o2)CC1 | -9.09
CN(C)S(=O)(=O)c1cccc(NC(=O)CSc2nc3c(cc2C#N)C(=O)CC(C)(C)C3)c1 | -34.7
CCC1(c2ccc(F)cc2)NC(=O)N(CC(=O)N2CC(=O)Nc3ccccc32)C1=O (stereo not drawn) | -5.52
CCOC(=O)Nc1nnc(Cc2ccc(Cl)c(Cl)c2)s1 | 5.09
Cc1cc(C(=O)Nc2ccc3c(c2)CCC3)c2ccccc2n1 | 10.8
Cn1c(=O)c2c(nc(SCC(=O)NCc3ccc4c(c3)OCO4)n2Cc2ccc(F)cc2)n(C)c1=O | -63.1
